Reference: PubChem BioAssay (NCI)
This is part of a sample that, as a whole, favours compounds with a hit. Of some 83,000 tested, about 20% had one in any assay.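 For each line, cells grew in 96-well plates with the test compound present at a single concentration for 48 hours.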 Calls of active or inactive are those of the source. The calls were made as follows: active = growth percent below 10; inactive = the rest.

Columns and labels:
Experiment in all cases: NCI-60 one-dose screen, 48 h (100 = growth as untreated, 0 = no growth, -100 = all killed)
Details in all cases: 10 µM unless noted
HCT-15 colon = tested on: HCT-15 colon
HT29 colon = tested on: HT29 colon
SNB-75 CNS = tested on: SNB-75 CNS
SNB-19 CNS = tested on: SNB-19 CNS
U251 CNS = tested on: U251 CNS
PC-3 prostate = tested on: PC-3 prostate
SK-MEL-5 melanoma = tested on: SK-MEL-5 melanoma
UACC-62 melanoma = tested on: UACC-62 melanoma
LOX IMVI melanoma = tested on: LOX IMVI melanoma
SK-MEL-28 melanoma = tested on: SK-MEL-28 melanoma

Measured: growth

Cc1c(C)c(C)c([N+](=O)[O-])c([N+](=O)[O-])c1C
inactive: HCT-15 colon 94% | HT29 colon 102% | SNB-75 CNS 111% | SNB-19 CNS 95.4% | U251 CNS 101% | PC-3 prostate 84% | SK-MEL-5 melanoma 99.3% | UACC-62 melanoma 83.6% | LOX IMVI melanoma 95.9% | SK-MEL-28 melanoma 104%

Brc1cccc(-n2ncc3c(Nc4ccc(-c5nnc(-c6ccccc6)o5)cc4)ncnc32)c1
inactive: HCT-15 colon 101% | HT29 colon 106% | SNB-75 CNS 92.3% | SNB-19 CNS 102% | U251 CNS 103% | PC-3 prostate 95.1% | SK-MEL-5 melanoma 98.7% | UACC-62 melanoma 93.3% | LOX IMVI melanoma 93.3% | SK-MEL-28 melanoma 112%

C[C@@H](C[C@H](CC1CC1)c1ccccc1)c1ccc2ccccc2c1
inactive: HCT-15 colon 107% | HT29 colon 105% | SNB-75 CNS 85% | SNB-19 CNS 101% | U251 CNS 101% | PC-3 prostate 98.9% | SK-MEL-5 melanoma 99.9% | UACC-62 melanoma 103% | LOX IMVI melanoma 98.4% | SK-MEL-28 melanoma 107%

CS(=O)(=O)Nc1cc(-c2cc3ncc(C#N)c(Nc4ccc(Oc5ccccc5)c(Cl)c4)c3s2)cnc1Cl
inactive: HCT-15 colon 37.2% | HT29 colon 57.6% | SNB-75 CNS 39.2% | SNB-19 CNS 62.8% | U251 CNS 44.6% | PC-3 prostate 45.5% | SK-MEL-5 melanoma 52.5% | UACC-62 melanoma 22% | LOX IMVI melanoma 25.9% | SK-MEL-28 melanoma 62.3%

COc1ccc(C(=O)c2cc(C)c(OC)c(C)c2)cc1OC(=O)CCl
active: U251 CNS 6.71% | SK-MEL-5 melanoma -18.4%
inactive: HCT-15 colon 13.1% | HT29 colon 13.3% | SNB-75 CNS 69.8% | SNB-19 CNS 30.8% | PC-3 prostate 25.9% | UACC-62 melanoma 41.8% | LOX IMVI melanoma 18.9% | SK-MEL-28 melanoma 57.5%

CC(=O)c1nn(-c2ccccc2)/c(=N\N=C\c2coc3ccc(F)cc3c2=O)s1
inactive: HCT-15 colon 101% | HT29 colon 108% | SNB-75 CNS 73.4% | SNB-19 CNS 94.4% | U251 CNS 100% | PC-3 prostate 92.6% | SK-MEL-5 melanoma 98.3% | UACC-62 melanoma 97.4% | LOX IMVI melanoma 95.2% | SK-MEL-28 melanoma 111%

COc1cccc(Cn2c(-c3nonc3NC(C)=O)nc3ccccc32)c1
inactive: HCT-15 colon 34.9% | HT29 colon 21.5% | SNB-75 CNS 10.1% | SNB-19 CNS 71.3% | U251 CNS 27.1% | PC-3 prostate 21.4% | SK-MEL-5 melanoma 28.4% | UACC-62 melanoma 45.2% | LOX IMVI melanoma 50.2% | SK-MEL-28 melanoma 57.3%

CCCCN(CCCC)CCCN=c1nc2c(c(N)n1-c1ccccc1)c(=S)n(-c1ccccc1)c(=S)n2-c1ccccc1
active: HCT-15 colon -73.3% | HT29 colon -63.3% | SNB-75 CNS -94.2% | SNB-19 CNS -87.4% | U251 CNS -100% | PC-3 prostate -70.8% | SK-MEL-5 melanoma -100% | UACC-62 melanoma -99.4% | LOX IMVI melanoma -89.7% | SK-MEL-28 melanoma -100%

FC(F)(F)C1=NNC(c2ccc3ccccc3c2)=NN1
inactive: HCT-15 colon 97.9% | HT29 colon 107% | SNB-75 CNS 80.3% | SNB-19 CNS 96.6% | U251 CNS 99.2% | PC-3 prostate 109% | SK-MEL-5 melanoma 97.8% | UACC-62 melanoma 101% | LOX IMVI melanoma 90.5% | SK-MEL-28 melanoma 112%
